{
  "source": "PubChem BioAssay (EPA / NIEHS)",
  "note": "Records with an inconclusive call do not appear. Activity calls are given as the source filed them. The calls were made as follows: active = hit-call score of the fitted dose curve at least 0.9, where 1 is the maximum; inconclusive = response in the unintended direction; inactive = score below 0.9.",
  "data": [
    {"assay": "Tanguay_ZF_120hpf_PE_legacy: (Legacy) Oregon State University Tanguay Lab 120 Hour Post-fertilization zebrafish Assay for Pericardial Edema (AID 2283640);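 as to AC50: potency for increased incidence of pericardial edema versus DMSO baseline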", "description": "Tanguay_ZF_120hpf_legacy is a whole embryo, multiplexed endpoint assay using zebrafish larvae exposed for 120 hours post fertilization on a 96-well plate.Tanguay_ZF_120hpf_PE_legacy is one of one assay component(s) measured or calculated from the Tanguay_ZF_120hpf_legacy assay. It is designed to make measurements of zebrafish development as detected with brightfield microscopy of developing zebrafish embryos.Data from the assay component Tanguay_ZF_120hpf_PE_legacy was analyzed into 1 assay endpoints. This assay endpoint, Tanguay_ZF_120hpf_PE_legacy, was analyzed in the positive analysis fitting direction relative to DMSO as the negative control and baseline of activity. Using a type of morphology reporter, gain-of-signal activity can be used to understand changes in developmentals as they relate to the whole embryo. To generalize the intended target to other relatable targets, this assay endpoint is annotated to the zebrafish development intended target family, where the subfamily is embryonic morphogenesis.\nZebrafish husbandry: Tropical 5D wild-type adult zebrafish were housed in at an approximate density of 1000 per 100 gallon tank at the Sinnhuber Aquatic Research Laboratory, Oregon State University, Corvallis, OR. Each tank was kept at standard laboratory conditions of 28C on a 14-h light/10-h dark photoperiod in fish water consisting of reverse osmosis water supplemented with a commercially available salt (Instant Ocean). Spawning funnels were placed into the tanks the night prior, and embryos were collected and staged. […] Ten microliters of each row of dilution plate 2 was added to 2 exposure plates. The final DMSO concentration used was 0.64% (vol/vol). Thirty-two embryos were also exposed to 5uM trimethyltin chloride (positive control). Plates were sealed to prevent evaporation and foil covered to reduce light exposure and kept in a 28C incubator. Embryos were statically exposed until 120 hpf. At 24 hpf, embryos were assessed for photomotor response using a custom photomotor response analysis tool (PRAT) and for developmental toxicity endpoints (MO24: mortality at 24 hpf, DP: developmental progression, SM: spontaneous movement, and NC: notochord distortion). At 120 hpf, locomotor activity was measured using Viewpoint Zebralab and assessed for 18 endpoints. Zebrafish acquisition and analysis program (ZAAP), a custom program designed to inventory, acquire, and manage zebrafish data, was used to collect developmental endpoints as either present or absent (i.e., binary responses were recorded). If mortality occurred for an embryo (at either 24 or 120 hpf), the non-mortality endpoints were not measured.", "values": [
      {"compound": "CN1C(=O)N(c2ccccc2Br)Cc2cnc(Nc3ccc4c(c3)OCC(CO)O4)nc21", "note": "(stereo not given)", "AC50": "2.66 µM (active)"},
      {"compound": "OC12N=C(c3ccccc3)SC1Cc1cc(Cl)ccc12", "note": "(stereo not given)", "AC50": "45.8 µM (active)"},
      {"compound": "c1ccc2ccccc2c1", "outcome": "inactive"},
      {"compound": "C[C@]12CC[C@@H]3c4ccc(O)cc4CC[C@H]3[C@@H]1CCC2=O", "outcome": "inactive"},
      {"compound": "O=C(O)c1ccccc1C(=O)OCc1ccccc1", "outcome": "inactive"},
      {"compound": "O=C=NCCCCCCN=C=O", "outcome": "inactive"},
      {"compound": "Clc1cc(Cl)c2c(c1)N=C1CCCCCN1C2", "AC50": "24.9 µM (active)"},
      {"compound": "COCC(C)OCC(C)OCC(C)O", "note": "(stereo not given)", "outcome": "inactive"},
      {"compound": "Oc1ccccc1", "outcome": "inactive"},
      {"compound": "CC(O)CC(C)(C)O", "note": "(stereo not given)", "outcome": "inactive"},
      {"compound": "CC/C(=C(/CC)c1ccc(O)cc1)c1ccc(O)cc1", "outcome": "inactive"},
      {"compound": "CN1C(=O)CC[C@H]1c1cccnc1", "outcome": "inactive"},
      {"compound": "O=C(O)c1ccccc1-n1cc(C(=O)O)c(=O)c2cc(Nc3c(F)cc(F)cc3Cl)c(Cl)cc21", "outcome": "inactive"},
      {"compound": "CCCCCCCCN(C)CCCCCCCC", "outcome": "inactive"},
      {"compound": "Cc1c2ccccc2c(C)c2c1ccc1ccccc12", "AC50": "4.18 µM (active)"},
      {"compound": "CCCOC(=O)c1cc(O)c(O)c(O)c1", "outcome": "inactive"},
      {"compound": "Oc1ccc2ccccc2c1", "outcome": "inactive"},
      {"compound": "COc1cccc([C@H](O)C2CCN(CCc3ccc(F)cc3)CC2)c1OC", "AC50": "38.7 µM (active)"},
      {"compound": "COc1cc(C(=O)NC2CCN(C)CC2)ccc1Nc1ncc2c(n1)N(C1CCCC1)CC(F)(F)C(=O)N2C", "AC50": "35.6 µM (active)"},
      {"compound": "CC(=O)N1CCN(c2ccc(OC[C@H]3CO[C@](Cn4ccnc4)(c4ccc(Cl)cc4Cl)O3)cc2)CC1", "outcome": "inactive"},
      {"compound": "c1ccc(C[n+]2cccc3ccccc32)cc1", "outcome": "inactive"},
      {"compound": "Cc1cc2c(cc1C(F)(F)F)N(C(=O)Nc1ccc(Oc3cccnc3C)nc1)CC2", "outcome": "inactive"},
      {"compound": "COc1ccc2cc(S(=O)(=O)N[C@H](CC(=O)N[C@H](Cc3ccc(CN4[C@H](C)CCC[C@@H]4C)cc3)C(=O)N(C)C(C)C)c3ccc4c(c3)OCO4)ccc2c1", "outcome": "inactive"},
      {"compound": "CC(C)(O)c1ccc(CNC(=O)c2cccnc2Oc2ccc3nonc3c2)cc1", "outcome": "inactive"},
      {"compound": "NCc1cccc(C2CCN(C(=O)c3ccc(C#Cc4ccccc4F)o3)CC2)c1", "outcome": "inactive"},
      {"compound": "Cc1ccc2oc(CN(Cc3ccccc3)C(=O)Nc3c(F)cc(F)cc3F)c(-c3ccc(Cl)cc3)c2c1", "outcome": "inactive"},
      {"compound": "CC(C)(c1cc(Br)c(O)c(Br)c1)c1cc(Br)c(O)c(Br)c1", "outcome": "inactive"},
      {"compound": "O=C(OCCCCCCOC(=O)c1ccccc1)c1ccccc1", "outcome": "inactive"},
      {"compound": "O=C1CCC(C2CCCCC2)CC1", "outcome": "inactive"},
      {"compound": "Cc1occc1C(=O)Nc1ccc(C(=O)N2CCC(F)(F)/C(=C\\C(=O)N3CCC(N4CCCCC4)CC3)c3ccccc32)cc1", "outcome": "inactive"},
      {"compound": "OCCO", "outcome": "inactive"},
      {"compound": "CCCCCCCCCCCCO", "outcome": "inactive"},
      {"compound": "CC1(C)NC(=O)N(c2ccc([N+](=O)[O-])c(C(F)(F)F)c2)C1=O", "outcome": "inactive"},
      {"compound": "CO[C@H]1/C=C/O[C@@]2(C)Oc3c(C)c(O)c4c(O)c(c(/C=N/N5CCN(C)CC5)c(O)c4c3C2=O)NC(=O)/C(C)=C\\C=C\\[C@H](C)[C@H](O)[C@@H](C)[C@@H](O)[C@@H](C)[C@H](OC(C)=O)[C@@H]1C", "outcome": "inactive"},
      {"compound": "CCCCOC(=O)CC(CC(=O)OCCCC)(OC(C)=O)C(=O)OCCCC", "outcome": "inactive"},
      {"compound": "CCN(Cc1cccnc1)C(=O)c1cccc(Cl)c1[C@]1(C)C(=O)N(Cc2ccc(OC)cc2OC)c2ccc(Cl)cc21", "outcome": "inactive"},
      {"compound": "CC1=CC(=O)/C(=C(/C)O)C(=O)O1", "outcome": "inactive"},
      {"compound": "CCN(CC)C(=O)c1cc(S(=O)(=O)Cc2ccccc2)c(N2CCC(c3ccccc3)CC2)cc1N(CC)CCN(C)C", "outcome": "inactive"},
      {"compound": "CCO[Si](CCCNC(N)=O)(OCC)OCC", "outcome": "inactive"},
      {"compound": "C[C@]12CC[C@@H]3c4ccc(O)cc4CC[C@H]3[C@@H]1CC[C@H]2O", "outcome": "inactive"}
    ]}
  ]
}
